# Screening data: PubChem, several laboratories
# Hck-Nef inh – inhibitors of human Hck kinase activated by Nef. actives 0.68% (n = 220,000). AID 463187. Recombinant Hck-YEEI plus Nef, Z-Lyte FRET kinase assay. inhibition, % at 20 µM;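 active = Hck-Nef kinase inhibition above about 50%, limit read from the data; inactive = inhibition below that limit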;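 also: 0% = DMSO with Hck plus Nef and 100% = Hck alone without Nef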
# p97 ATPase inh – blocks human p97 ATPase activity | P55072 | recombinant p97 ATPase, Kinase-Glo ATP luminescence, 3 h | inhibition, % at 8 µM | actives 0.42% (n = 220,000) | AID 1481; in the data active = inhibition above about 15%;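 also: 0% = DMSO vehicle and 100% = wells lacking enzyme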
# Target sequence (P55072 whole entry, looked up): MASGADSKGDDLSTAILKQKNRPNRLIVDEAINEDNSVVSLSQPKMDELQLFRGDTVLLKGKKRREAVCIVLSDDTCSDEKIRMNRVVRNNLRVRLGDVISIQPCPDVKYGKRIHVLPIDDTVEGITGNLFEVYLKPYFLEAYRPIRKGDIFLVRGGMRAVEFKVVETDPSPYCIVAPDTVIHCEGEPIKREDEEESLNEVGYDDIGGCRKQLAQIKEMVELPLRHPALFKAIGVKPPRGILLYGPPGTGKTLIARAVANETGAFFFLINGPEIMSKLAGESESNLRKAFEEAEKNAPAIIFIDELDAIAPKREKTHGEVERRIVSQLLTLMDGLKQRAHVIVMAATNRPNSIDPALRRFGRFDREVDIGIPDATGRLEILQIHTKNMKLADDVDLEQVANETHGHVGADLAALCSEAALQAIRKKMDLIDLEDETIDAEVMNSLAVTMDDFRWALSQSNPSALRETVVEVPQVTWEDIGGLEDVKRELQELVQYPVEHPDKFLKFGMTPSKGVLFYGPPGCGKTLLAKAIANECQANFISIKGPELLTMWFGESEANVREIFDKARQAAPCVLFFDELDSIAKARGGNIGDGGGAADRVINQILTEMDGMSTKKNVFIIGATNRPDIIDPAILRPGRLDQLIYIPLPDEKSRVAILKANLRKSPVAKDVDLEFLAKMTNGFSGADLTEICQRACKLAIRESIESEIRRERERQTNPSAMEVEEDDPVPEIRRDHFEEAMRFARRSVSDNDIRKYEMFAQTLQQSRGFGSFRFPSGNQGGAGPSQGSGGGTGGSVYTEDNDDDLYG
# EP2 modulator – EP2 receptor (human) modulation; induction, % at 25 µM; EP2-expressing cells, cAMP HTRF FRET, PGE2 co-stimulation; actives 0.83% (n = 260,000); P43116; AID 940;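 active = compounds whose cAMP rise, as percent of the full-agonist control response, exceeds 60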;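 also: rat C6 glioma line stably carrying human EP2 under a CMV promoter; the protocol text gives 20 µM as final concentration; 100% = response of wells given 1 µM PGE2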
# EP2 antag – inhibitors of human EP2 prostaglandin E2 receptor; C6 glioma cells expressing human EP2, cAMP TR-FRET; cells stimulated with saturating PGE2; inhibition, % at 25 µM; actives 0.52% (n = 260,000); AID 1422;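 active = percent inhibition above 40 after rounding to a whole number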;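 also: rat C6 glioma host cells with rolipram phosphodiesterase inhibitor present; the protocol text gives 20 µM as final concentration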
# Arbovirus anti – arbovirus infection inhibition; arbovirus infection cell-based antiviral screen; inhibition, % at 10 µM; actives 0.37% (n = 200,000); AID 1251; in the data active = inhibition above about 30%
# * = called active by the depositor; nt = no result shown; ! = a repeat was not active. Most compounds without a hit are left out; they make up all but 2.4% or so of the library.
SMILES,Hck-Nef inh,p97 ATPase inh,EP2 modulator,EP2 antag,Arbovirus anti
CCN(CC)C(=O)CSc1nnc(-c2ccc(OC)c(OC)c2)o1,nt,nt,-43,5,nt
COc1cccc(N=C2SC(C(=O)Nc3ccccc3F)CC(=O)N2C)c1 (stereo unspecified),-1,1,-19,163*,5
O=C(CN1CCCCCC1)N/N=C/c1cccs1,0,-2,-13,8,46*
CCOC(=O)c1c(-c2ccccc2)csc1NC(=O)C1CCCO1 (stereo unspecified),0,1,64*!,8,0
COc1ccc2c(c1)C=C(CN1CCc3c(nc(N4CCCC4)[nH]c3=O)C1)CO2,nt,nt,10,nt,nt
CCn1c(SCC(=O)Nc2nnc(C)s2)nnc1-c1ccc(OC)cc1,nt,nt,-3,13,nt
Cc1nnc(N/N=C/c2ccc(-c3ccccc3F)o2)n1N,24,4,-12,10,-12
COc1ccc(CN2CCN(Cc3ccccn3)CC2)cc1OCc1ccccc1,nt,nt,-43,10,nt
CC(C)Sc1nc2c(c(=O)[nH]c(=O)n2C)n1CCCc1ccccc1,nt,nt,71*,9,nt
CN1CCC[C@H](C(=O)OCC(=O)[C@]2(O)CC[C@@H]3[C@H]4CCC5=CC(=O)CC[C@@]5(C)[C@@H]4[C@@H](O)C[C@]32C)C1,nt,nt,10,53*,nt
COc1ccc(NS(=O)(=O)c2cccc(C(=O)N/N=C(\C)c3ccncc3)c2)cc1,6,4,-38,5,-5
C=CCNC(=S)NNC(=O)C(CCCC)CC(O)COCC(C)C (stereo unspecified),11,10,-2,120*,nt
CCC1Oc2nc3ccccc3cc2CN(Cc2ccc3c(c2)OCO3)C1=O (stereo unspecified),nt,nt,-44,2,nt
O=C(Nc1nccs1)c1cc2c(s1)-c1ccccc1OC2,4,6,25,nt,-8
CCOc1ccc(C(=O)N2CCN(c3ccccc3F)CC2)cc1OCC,nt,nt,1,9,nt
CN1CCc2c(sc3c2C(=O)NC(c2ccc4c(c2)OCO4)N3)C1 (stereo unspecified),nt,nt,nt,41*,nt
Cc1cccc(OCc2nnc(SCC(N)=O)n2Cc2ccco2)c1C,nt,nt,-36,10,nt
CC(=O)c1oc2ccccc2c1-n1cccc1,nt,nt,47,5,nt
COc1ccc(C2(NC(=O)Cc3nc4nc(C)cc(=O)n4[nH]3)CCCCC2)cc1,nt,nt,27,20,nt
O=C1c2ccccc2C(=O)c2c1ccc(N1C(=O)c3ccccc3C1=O)c2-c1c(N2C(=O)c3ccccc3C2=O)ccc2c1C(=O)c1ccccc1C2=O,nt,nt,0,45*,nt
OC(CNCC1(N2CCCCC2)CCCCC1)COc1ccc(Cl)cc1Cl (stereo unspecified),22,2,-21,2,30*
Cc1c(C(=O)Nc2ccc(Br)cc2)cnn1C,4,-1,19,7,1
C[n+]1cc2c3c(ccc2c2ccc4cc5c(cc4c21)OCO5)OCO3,nt,nt,-38,118*,nt
C[C@H](NC(=O)c1nc[nH]c1C(=O)N[C@@H](Cc1ccccc1)C(=O)OC(C)(C)C)c1ccccc1,5,0,64*,9,-20
CCCCNc1c([N+](=O)[O-])ncn1C,16,4,6,11,nt
SMILES,Hck-Nef inh,p97 ATPase inh,EP2 modulator,EP2 antag,Arbovirus anti
CCn1c(SCC(=O)Nc2cccc(C)c2)nnc1-c1ccoc1C,nt,nt,-4,8,nt
Cc1ccc(-c2cc(-c3ccc4c(c3)OCO4)c(C#N)c(N)n2)o1,21,11,11,10,0
CC(=O)c1c(C(C)=O)c(C)n(-c2cccc(C)c2)c1C,nt,nt,9,5,nt
N#CC[N+]1(Cc2ccccn2)CCCC1,nt,nt,8,42*,nt
CC(C)[C@@H](Cn1nc(-c2cccs2)ccc1=O)NC(=O)c1cc(C2CC2)on1,nt,nt,18,nt,nt
C[C@@]12CCC(=O)C=C1CC[C@H]1[C@H]2[C@@H](O)C[C@]2(C)[C@@H]1CC[C@@]2(O)C(=O)COC(=O)C1CCCC1,nt,nt,-6,50*,nt
CCN1CCc2c(sc(NC(=S)NC(=O)/C=C/c3ccccc3)c2C(N)=O)C1,nt,nt,-177,84*,nt
O=C(NC(=S)Nc1cnc2ccccc2c1)c1ccccc1,139*,1,-56,13,-5
Cc1ccc(NC(=O)CSC2=C(C#N)C(c3ccco3)C3=C(CCCC3=O)N2)cc1 (stereo unspecified),-2,4,-3,nt,7
CC(=O)NCC1COc2ccccc2O1 (stereo unspecified),20,0,-5,54*!,nt
COc1ccc2c(c1)cc(C)c1nn(CC(=O)Nc3cccc(C(C)=O)c3)c(=O)n12,nt,nt,-29,2,nt
CCC(=O)OCN1C(=O)C=CC1=O,nt,nt,-33,82*,nt
c1ccc(C2CC(c3cccs3)=NN2c2ccccc2)cc1 (stereo unspecified),-24,0,10,20,nt
O=C(Nc1nc(-c2cccs2)cs1)c1ccco1,25,6,-4,1,11
CCCCN(CCCC)C(=O)c1sc2nc(N3CCOCC3)c3c(c2c1N)CCCC3,13,-3,87*,10,nt
COc1ccc(-n2nnnc2-c2ccccc2)cc1,0,1,5,4,-1
COc1ccc2c(c1)N(CC[C@H]1CCCCN1C)c1ccccc1S2,nt,nt,-55,41*,nt
CC(C)C[C@@H]1NC(=O)[C@H](Cc2ccc(O)cc2)NC(=O)c2cc([N+](=O)[O-])cc(I)c2NCCC[C@@H](C(N)=O)NC1=O,-4,16*,19,8,11
Cc1nn(CC(=O)Nc2ccncc2)c(=O)c2cc3sccc3n12,nt,nt,-28,nt,nt
N=C(N)SCc1nc2ccccc2c(=O)n1-c1ccccc1,0,-8,13,10,30*!
COc1ccc(S(=O)(=O)N/N=C(/C)c2cccc(NC(=O)c3ccccc3Cl)c2)cc1,-1,0,-23,nt,37*
CCCn1c(=O)c(C(=O)NCCCCl)c(O)c2ccccc21,nt,nt,70*,19,nt
CCOC(=O)/C=C/C(=O)Nc1cccc([N+](=O)[O-])c1,-1,6,-1,131*,5
CCOC(=O)Cc1csc(NC(=O)CSc2cc(C)c3ccccc3n2)n1,nt,nt,16,7,nt
C=CCNC(=O)c1cc(Cl)ccc1[N+](=O)[O-],1,2,-1,2,-5
SMILES,Hck-Nef inh,p97 ATPase inh,EP2 modulator,EP2 antag,Arbovirus anti
COc1cccc(Nc2ncnc3ccccc23)c1,13,2,-10,9,4
CC(=O)OC[C@H]1O[C@@H](n2ncc(=O)[nH]c2=O)[C@H](OC(C)=O)[C@@H]1OC(C)=O,-2,-2,10,10,60*
CCCSc1nnc(NC(=O)c2sc3nc(-c4cccs4)ccc3c2N)s1,-1,4,-34,8,-8
O=C(c1cccs1)c1no[n+]([O-])c1C(=O)c1cccs1,-2,-3,-17,130*,-4
N#Cc1c(-c2ccc3c(c2)OCO3)cc(-c2ccc(F)cc2)nc1N,nt,nt,61*,22,nt
CC1=NN(c2ccc([N+](=O)[O-])cc2)C(c2ccccc2)C1 (stereo unspecified),25,3,62*,8,-6
CC(C)S(=O)(=O)C1=NSC2=NC(=O)/C(=C\c3ccc(-c4cccc(C(=O)O)c4)o3)C(=N)N21,30,13,31,5,30*
